Screening data: PubChem, several laboratories
Most compounds without a hit are left out; they make up all but 2.5% or so of the library.
EWS-Fli inh = EWS/Fli transcriptional activity inhibition | hit rate 0.67% among 350,000 | A673 NR0B1-luciferase reporter, viability-normalised | inhibition, % at 12.6 µM;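 active = mean inhibition of at least 50% after viability correction, with every replicate also passing that limit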;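 also: firefly luciferase signal divided by Alamar Blue viability fluorescence both relative to DMSO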
LGR2 inh = inhibitors of bursicon-induced Drosophila LGR2 receptor cAMP signaling; hit rate 0.35% among 380,000; HEK293 LGR2, CRE-luciferase, bursicon-stimulated, 4 h; inhibition, % at 9.99 µM;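 active = drop in luminescence signal, shown as inhibition above about 50% in the replicate tests, limit read from the data, passing the limit was not always enough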;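 also: agonist challenge used bursicon conditioned medium at about half maximal strength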
LMP1 NFkB inh = inhibitors of Epstein-Barr LMP1-induced NF-kappaB reporter. LMP1-induced NF-kappaB luciferase reporter cells, luminescence. inhibition, % at 12.5 µM. hit rate 0.69% among 350,000. AID 504558; in the data active = inhibition above about 41%;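 also: 0% = neutral control wells and 100% = reference inhibitor control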
TWEAK Fn14 block = TWEAK-Fn14 signaling inhibition | inhibition, % at 10 µM | AID 1159606 | TWEAK-stimulated Fn14 reporter cells, luciferase luminescence, 8 h | hit rate 2% among 360,000; in the data active = inhibition above about 50%
TROY NFkB inh = blocks TROY-dependent signaling in reporter cells | Q293 LMP1-TROYcd NF-kB luciferase reporter, 4 h | inhibition, % at 10 µM | hit rate 0.98% among 360,000;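 active = compounds whose plate-normalised and pattern-corrected inhibition of the luciferase reporter signal at the single screening dose is 50% or more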
Starred values were filed as active, the others as inactive; u = inconclusive; x = no result shown.

SMILES	EWS-Fli inh	LGR2 inh	LMP1 NFkB inh	TWEAK Fn14 block	TROY NFkB inh
Cc1cc(NC(=O)c2ccc(Cn3cc([N+](=O)[O-])cn3)o2)no1	0	-4	1	3	11
C[C@@H]1CN([C@@H](C)CO)S(=O)(=O)c2ccc(Br)cc2O[C@H]1CN(C)Cc1ccccc1	14	4	x	x	x
O=C1CNC[C@H]2[C@@H](c3ccc(C#CC4CCCC4)cc3)[C@@H](CO)N12	8	15	x	x	x
Cc1ccnc(NC(=O)c2ccccc2NC(=O)c2ccccc2)c1	-8	-11	0	9	15
CC1(C)C[C@H](O)[C@]2(CO)[C@H](O)C[C@]3(C)C(=CCC4[C@@]5(C)CC[C@H](O)C(C)(C)C5CC[C@]43C)[C@@H]2C1 (stereo not given in full)	18	12	-5	-29	-4
CCN1CCN(C(=O)Nc2cccc3ccccc23)CC1	x	x	-5	7	56*
Cn1c(=O)n(C)c2cc([N+](=O)[O-])c(N3CCN(S(=O)(=O)c4ccc(C(C)(C)C)cc4)CC3)cc21	x	x	0	54*	36
Nc1nc(N)nc(-c2cc(C(F)(F)F)ccc2Cl)n1	-4	-7	-6	-1	-21
Cc1ccc(NC(=O)c2cc(=O)c3ccccc3o2)cc1S(=O)(=O)N1CCCCC1	15	28	2	-18	57*
Cc1onc(-c2ccccc2)c1NC(=O)Nc1c(-c2ccccc2)noc1C	6	x	1	0	-10
O=C(O)CCN1C(=O)C2C3c4ccccc4C(c4ccccc43)C2C1=O (stereo not given)	-3	6	50*	-3	6
O=C(c1ccccc1)C(CN1CCCCC1)c1ccccc1 (stereo not given)	69*	u	55*	71*	8
COc1ccc(/C=N/Nc2cc(C)nc3ccc(OC)cc23)c(OC)c1	66*	103*	70*	86*	82*
CC(=O)[C@@]1(O)CC[C@H]2[C@@H]3CCC4=CC(=O)CC[C@]4(C)[C@H]3[C@@H](O)C[C@@]21C	0	0	56*	-13	2
O=C(NCc1ccncc1)C(=O)Nc1nc(C23CC4CC(CC(C4)C2)C3)cs1	x	44	6	76*	57*
CCC(C)Nc1nc(CN2CCOCC2)nc2sc3c(c12)CCC3 (stereo not given)	x	x	5	75*	x
CCc1ccc(NC(=O)c2cnn(-c3ccccc3)c2C)cc1	x	48	-20	38	9
COc1ccc(NC(=O)Nc2ccc3c(c2)C(=O)N([C@@H](C)CO)C[C@H](C)[C@@H](CN(C)S(C)(=O)=O)O3)cc1	-1	11	x	x	x
CN(C)C(=O)C[C@H]1CC[C@@H]2[C@H](COc3ccc(NC(=O)c4ccc(F)c(F)c4)cc3C(=O)N2C)O1	-6	4	x	x	x
CC(=O)NC[C@H]1[C@@H](c2ccc(C#CC(C)C)cc2)[C@@H](CO)N1C(=O)C1CC1	4	9	x	x	x
C[C@H]1CN([C@@H](C)CO)C(=O)Cc2cc(NC(=O)c3ccncc3)ccc2O[C@H]1CN(C)C(=O)Nc1cccc2ccccc12	-19	7	x	x	x
Cc1nn(-c2nc3ccccc3[nH]2)c(N)c1-c1ccccc1	x	x	-55	68*	-72
C[C@]12CCC3C(CC[C@H]4CC(O)CC[C@]34C)C1CC/C2=N/O (stereo not given in full)	2	11	4	0	19
CCC1CCCCN1CC(=O)c1c(C)[nH]c2ccc(OC)cc12 (stereo not given)	-7	-8	4	85*	-3
O=c1c(Cl)c(N2CCCCC2)cnn1-c1nc2ccccc2[nH]1	x	x	78*	104*	82*
CN(C)/N=C/c1ccc(Sc2ccc([N+](=O)[O-])cc2[N+](=O)[O-])o1	x	5	-14	39	11
CCCCCCCc1ccc(-c2ccc(O)cc2)nc1	4	-34	-38	-24	-63
